Measured values published in PubChem BioAssay (NCATS).
The source made the active and inactive calls.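 How the source made its calls: active means compounds whose dose series gives a full or clear partial fitted curve of increased nuclear translocation; inconclusive means weak partial curve or effect only at the top dose; inactive means no dose-dependent translocation response.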

Target: Glucocorticoid receptor (Homo sapiens) (UniProt P04150)
Experiment: GR-GFP Redistribution (AID 450)
Conditions: U2OS GR-GFP nuclear translocation, laser cytometry, 2 h; series mostly up to 20.6 µM
Potency means the concentration at half of the fitted maximal effect.

Sequence of Glucocorticoid receptor (Homo sapiens) (P04150 whole entry, looked up): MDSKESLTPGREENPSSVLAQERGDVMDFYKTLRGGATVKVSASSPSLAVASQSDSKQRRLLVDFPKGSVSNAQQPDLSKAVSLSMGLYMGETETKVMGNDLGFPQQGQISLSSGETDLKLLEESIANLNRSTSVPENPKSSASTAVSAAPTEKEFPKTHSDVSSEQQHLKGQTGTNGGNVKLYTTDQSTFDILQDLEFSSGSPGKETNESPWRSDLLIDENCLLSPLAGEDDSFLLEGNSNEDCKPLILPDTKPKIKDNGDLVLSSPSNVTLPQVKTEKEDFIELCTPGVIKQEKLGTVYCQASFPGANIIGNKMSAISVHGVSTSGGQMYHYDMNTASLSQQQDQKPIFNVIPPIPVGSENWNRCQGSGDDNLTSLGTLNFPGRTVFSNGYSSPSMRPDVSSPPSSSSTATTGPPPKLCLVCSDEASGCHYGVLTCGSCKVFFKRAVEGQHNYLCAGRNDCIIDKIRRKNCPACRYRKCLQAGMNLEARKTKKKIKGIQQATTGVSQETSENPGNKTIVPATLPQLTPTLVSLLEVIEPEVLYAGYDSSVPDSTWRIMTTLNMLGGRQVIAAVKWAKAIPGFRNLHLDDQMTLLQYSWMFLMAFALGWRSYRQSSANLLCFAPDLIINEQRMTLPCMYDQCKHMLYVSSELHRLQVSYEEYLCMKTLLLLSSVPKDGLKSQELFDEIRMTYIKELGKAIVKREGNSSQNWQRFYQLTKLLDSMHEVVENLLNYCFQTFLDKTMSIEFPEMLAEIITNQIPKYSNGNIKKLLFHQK

Potency, inactive:
CCC1=Nc2ccccc2NC2=C1C(=O)CCC2 > 20.6 µM, CC(C)c1nc2n[nH]c(N)c2c2c1CCCC2 > 20.6 µM, Cc1noc(NS(=O)(=O)c2ccc(NC(=O)COc3ccccc3)cc2)c1C > 20.6 µM, c1cc2c(cc1C1=Nn3c(nnc3C3CCCCC3)SC1)OCO2 > 20.6 µM, C[C@@H]1C[C@H](Nc2ccccc2)c2ccccc2N1C(=O)c1cccnc1 > 20.6 µM, Cc1cc(=O)oc(C)c1C(=O)N1CCN(C)CC1 > 20.6 µM, CC(C)c1cc(NCCCN2CCOCC2)n2c(nc3ccccc32)c1C#N > 20.6 µM, Cc1cc(-c2ccc(F)cc2)nc2cc(C(N)=O)nn12 > 20.6 µM, Cc1cc(C)n(-c2nnc(C)n2/N=C/c2ccco2)n1 > 20.6 µM, CC(=O)c1c(N)nc2n(c1=O)CCCCC2 > 20.6 µM, FC(F)(F)c1cccc(N2CCc3cn[nH]c32)c1 > 20.6 µM, O=C(NCCO)C1(c2ccccc2)CCCC1 > 20.6 µM, COc1ccccc1C(CC(=O)Nc1nccs1)c1ccco1 (centres undefined) > 20.6 µM, c1ccc(Cc2nn[nH]n2)cc1 > 20.6 µM, CC(=O)c1ccc(C#CC(C)(C)O)s1 > 20.6 µM, COC(=O)C1=C(N)Oc2cc(C)oc(=O)c2C1c1ccncc1 (centres undefined) > 20.6 µM, N#Cc1nc(-c2cccs2)oc1NCCN1CCOCC1 > 20.6 µM, COc1cccc2c(=O)c(SC(F)(F)C(F)C(F)(F)F)c(C)[nH]c12 (centres undefined) > 20.6 µM, Cc1[nH]nc2cn[nH]c12 > 20.6 µM, COc1ccc(CCNC(=O)c2ccc(=O)[nH]n2)cc1OC > 20.6 µM, CCOC(=O)c1ccccc1OCc1cc(/C=N/n2cncn2)ccc1OC > 20.6 µM, COC(=O)C(NC(=O)c1ccccc1)(Nc1nccs1)C(F)(F)F (centres undefined) > 20.6 µM, CC1(c2ccco2)NC(=O)NC1=O (centres undefined) > 20.6 µM, Cn1ncc(N=Cc2ccccc2O)c1C(=O)Nc1ccccc1 > 20.6 µM, CC12CN3CC(C)(CN(C1)C3c1ccc(Cl)cc1Cl)C2O (centres undefined) > 20.6 µM, C/C=C/c1ccccc1OCc1ccc(C(=O)O)o1 > 20.6 µM, COc1ccc(-c2cn3ccsc3n2)cc1 > 20.6 µM, COc1ccc(C2C(C(C)=O)=C(O)C(=O)N2c2nccs2)cc1OC (centres undefined) > 20.6 µM, Cc1cc(/C(O)=C2\C(=O)C(=O)N(CCN(C)C)C2c2ccncc2)ccc1OCc1ccccc1 (centres undefined) > 20.6 µM, COCc1n[nH]c(=S)n1-c1cccc2ccccc12 > 20.6 µM, CSc1nnc2n(C3CCCCC3)c(=O)c3c4c(sc3n12)CCCC4 > 20.6 µM, C=C1[C@@H](C)C2[C@H](Cc3ccccc3)NC(=O)[C@]23OC(=O)CC[C@H](O)CCC[C@H](C)C/C=C/[C@H]3[C@@H]1O (some centres undefined) > 20.6 µM, C=CCSc1nc(C)c(CC=C)c(=O)[nH]1 > 20.6 µM, CCN(CC)CCN1C(=O)C(=O)/C(=C(/O)c2c(C)[nH]c(C(=O)OC)c2C)C1c1ccccc1 (centres undefined) > 20.6 µM, COC(=O)CSc1ncnc2c1sc1nc(-c3ccco3)c3c(c12)CC(C)(C)OC3 > 20.6 µM, COc1ccc(OCC(O)CN2C(=O)NC(C)(C)C2=O)cc1 (centres undefined) > 20.6 µM, CCC(NC(=O)NC1=NCCS1)(C(F)(F)F)C(F)(F)F > 20.6 µM, CCOC(=O)c1c(C)n(C)c2ccc(OC)c(NC(=O)CCN3CCSCC3)c12 > 20.6 µM, CCOC(=O)c1cc2c(=O)n3ccccc3nc2n(Cc2ccccc2Cl)c1=N > 20.6 µM
